Test systems include NCI-H23 lung; NCI-H226 lung; NCI-H322M lung; HOP-62 NSCLC; NCI-H460 lung; HOP-92 NSCLC; NCI-H522 lung; A549/ATCC NSCLC; 786-0 renal; COLO 205 colon.
Common to all, as to test: NCI-60 one-dose screen, 48 h (100 = growth as untreated, 0 = no growth, -100 = all killed)
Conditions in all cases: 10 µM unless noted

Structures are written as SMILES. This is part of a sample that, as a whole, favours compounds with a hit. Of some 83,000 tested, about 20% had one in any assay.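 For each line, cells grew in 96-well plates with the test compound present at a single concentration for 48 hours.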 Unmarked numbers belong to inactive results. Activity calls are given as the source filed them. The calls were made as follows: active = growth percent below 10; inactive = the rest.

For the compound `O=C1CC(=O)OC(c2ccc([N+](=O)[O-])cc2)O1`, the growth in the experiment on NCI-H23 lung is 43.6%; in the experiment with NCI-H226 lung, 34.8%; in the experiment with NCI-H322M lung, 51.7%; in the experiment on HOP-62 NSCLC it was 26.5%; with NCI-H460 lung, 35.6%; in the experiment with HOP-92 NSCLC, 36.9%. The growth is -65.5% (active) with NCI-H522 lung, 33.6% in the experiment on A549/ATCC NSCLC, -73.8% (active) in the experiment with 786-0 renal and -31% (active) in the experiment on COLO 205 colon.
`c1ccc2cc(Cn3c(-c4cccc5ccccc45)[n+](Cc4ccc5ccccc5c4)c4c5ccccc5c5ccccc5c43)ccc2c1`: the growth is -60.8% (active) with NCI-H23 lung; -66% (active) in the experiment with NCI-H226 lung; -25% (active) in the experiment with NCI-H322M lung; -85.1% (active) in the experiment on HOP-62 NSCLC; -71.7% (active) in the experiment on NCI-H460 lung; -52.3% (active) with HOP-92 NSCLC. Moreover, the growth with NCI-H522 lung is -64.2% (active); with A549/ATCC NSCLC it was -71.7% (active); in the experiment with 786-0 renal, -70% (active); in the experiment on COLO 205 colon it was -84.9% (active).
As to `COc1ccc(Cc2cnc(NC(=O)c3ccc4c(c3)OCCO4)s2)cc1`, the growth was 18.8% in the experiment with NCI-H23 lung; 1.86% (active) in the experiment on NCI-H226 lung; 41.3% in the experiment with NCI-H322M lung; 29.1% with HOP-62 NSCLC; 6.33% (active) with NCI-H460 lung; 57.8% in the experiment on HOP-92 NSCLC. Further, the growth with NCI-H522 lung is -2.66% (active); with A549/ATCC NSCLC, 16.1%; in the experiment with 786-0 renal, 26.6%; in the experiment on COLO 205 colon it was -6.28% (active).
For the compound `Nc1nc(Nc2ccccc2SSc2ccccc2Nc2nc(N)nc(-c3cccs3)n2)nc(-c2ccsc2)n1`, the growth is 59.5% in the experiment with NCI-H23 lung; 85.2% with NCI-H226 lung; 90.6% with NCI-H322M lung; -41.2% (active) in the experiment on HOP-62 NSCLC; 55.9% with NCI-H460 lung; 104% in the experiment on HOP-92 NSCLC. Also, the growth in the experiment with NCI-H522 lung was 85.3%; in the experiment with A549/ATCC NSCLC, 18.4%; with 786-0 renal it was 93.6%; in the experiment on COLO 205 colon it was 97.8%.
Regarding `O=C(/C=C/c1ccc(F)cc1)c1ccc(NC(=O)N2CCN(c3cc4c(cc3F)c(=O)c(C(=O)O)cn4C3CC3)CC2)cc1`, the growth with NCI-H23 lung is 92.8%; with NCI-H226 lung, 96.1%; in the experiment with NCI-H322M lung, 100%; with HOP-62 NSCLC it was 98%; in the experiment with NCI-H460 lung it was 82.9%; in the experiment on HOP-92 NSCLC it was 88.5%. In addition, the growth in the experiment with NCI-H522 lung is 87%; in the experiment on A549/ATCC NSCLC, 102%; in the experiment with 786-0 renal, 92.4%; in the experiment with COLO 205 colon it was 115%.
In the case of `Cc1nc2ccc(Cl)cn2c1-c1nnc(SCc2ccc([N+](=O)[O-])cc2)o1`, the growth in the experiment with NCI-H23 lung was 55.9%; in the experiment on NCI-H226 lung it was 56.4%; with NCI-H322M lung it was 63.6%; with HOP-62 NSCLC, 49.6%; in the experiment with NCI-H460 lung it was 49.5%; in the experiment on HOP-92 NSCLC, 48.3%. Moreover, the growth in the experiment on NCI-H522 lung is 45.8%; in the experiment on A549/ATCC NSCLC it was 66.8%; in the experiment with 786-0 renal it was 62.5%; in the experiment with COLO 205 colon, 105%.
Take `O=C(Cc1ccc(/C=C/C(=O)c2ncc[nH]2)cc1)Nc1ccc(Cl)cc1`: the growth is 28.6% with NCI-H23 lung; 82.2% in the experiment on NCI-H226 lung; 42.8% in the experiment with NCI-H322M lung; 8.21% (active) in the experiment with HOP-62 NSCLC; -35.5% (active) in the experiment with NCI-H460 lung; 76% in the experiment with HOP-92 NSCLC. Moreover, the growth in the experiment on NCI-H522 lung is 34.2%; with A549/ATCC NSCLC, 33.2%; with 786-0 renal, 4.48% (active); in the experiment on COLO 205 colon it was 32.9%.
With `N#Cc1c(-c2cccc([N+](=O)[O-])c2)nc(SCC(=O)c2ccc(Cl)cc2)[nH]c1=O`, the growth in the experiment with NCI-H23 lung was 98.5%; with NCI-H226 lung, 97.6%; in the experiment with NCI-H322M lung, 96.8%; in the experiment on HOP-62 NSCLC it was 87.4%; in the experiment on NCI-H460 lung, 108%; in the experiment on HOP-92 NSCLC, 94.3%. Besides, the growth with NCI-H522 lung is 88.8%; with A549/ATCC NSCLC, 101%; with 786-0 renal, 96.7%; in the experiment with COLO 205 colon it was 103%.
For the compound `O=C1Nc2cc(-c3cccc(O)c3)ccc2/C1=C/c1ccc[nH]1`, the growth in the experiment with NCI-H23 lung is 4.68% (active); with NCI-H226 lung, 73.9%; with NCI-H322M lung, 21.8%; in the experiment with HOP-62 NSCLC, 14%; with NCI-H460 lung it was 4.52% (active); in the experiment on HOP-92 NSCLC it was 30.9%. For the same compound, the growth was 3.76% (active) in the experiment with NCI-H522 lung, 17.7% in the experiment on A549/ATCC NSCLC, 15% in the experiment with 786-0 renal and 83.7% with COLO 205 colon.
As for `COc1ccccc1NS(=O)(=O)c1cccc(C(=O)Nc2ccc(Br)cc2)c1`, the growth was 35.9% in the experiment on NCI-H23 lung; 44.2% in the experiment with NCI-H226 lung; 53.1% with NCI-H322M lung; 62.9% in the experiment on HOP-62 NSCLC; 47% in the experiment on NCI-H460 lung; 38.9% with HOP-92 NSCLC. The growth in the experiment on NCI-H522 lung is 46.7%; in the experiment on A549/ATCC NSCLC, 46%; in the experiment on 786-0 renal it was 59.5%; with COLO 205 colon it was 57.9%.
Regarding `CC1(C)NCCC[C@]2(C)[C@H]3CC(=O)[C@H]4[C@@H]5C[C@](C)(CO)CC[C@]5(C)CC[C@@]4(C)[C@]3(C)CC[C@@H]12`, the growth with NCI-H23 lung was 104%; in the experiment with NCI-H226 lung it was 97.9%; with NCI-H322M lung, 98.2%; in the experiment on HOP-62 NSCLC it was 92.4%; in the experiment with NCI-H460 lung, 99.6%; in the experiment with HOP-92 NSCLC it was 84%. Moreover, the growth with NCI-H522 lung is 101%; in the experiment on A549/ATCC NSCLC, 92%; in the experiment on 786-0 renal, 94%; with COLO 205 colon it was 94.2%.
Take `Cc1ncc(C(=O)Nc2ccc(CN3CCN(C)CC3)c(C(F)(F)F)c2)cc1C#Cc1cnc(N)cc1C#N`: the growth in the experiment on NCI-H23 lung was 30.6%; with NCI-H226 lung, -71% (active); in the experiment with NCI-H322M lung, 28%; with HOP-62 NSCLC, 42.3%; in the experiment with NCI-H460 lung it was -77.6% (active); in the experiment with HOP-92 NSCLC, 17.3%. For the same compound, the growth in the experiment with NCI-H522 lung was -46.2% (active); in the experiment on A549/ATCC NSCLC it was -89.5% (active); in the experiment on 786-0 renal, -65.5% (active); with COLO 205 colon it was 21.5%.
For the compound `CN1C(=O)NC(c2ccc3c(c2)OCO3)C=C1c1ccccc1` (stereo not given), the growth in the experiment with NCI-H23 lung was 96.3%; with NCI-H226 lung, 103%; in the experiment on NCI-H322M lung it was 92.4%; in the experiment with HOP-62 NSCLC, 91.3%; in the experiment with NCI-H460 lung, 97.6%; in the experiment on HOP-92 NSCLC, 93.9%. The growth was 80% with NCI-H522 lung, 91.1% in the experiment on A549/ATCC NSCLC, 83% in the experiment with 786-0 renal and 107% with COLO 205 colon.
Turning to `COC(=O)C(OC(C)=O)C(OC(C)=O)c1ccc(OC)c(OC)c1` (stereo not given), the growth with NCI-H23 lung is 96.8%; with NCI-H226 lung it was 98.4%; in the experiment with NCI-H322M lung, 93.4%; in the experiment with HOP-62 NSCLC, 98.2%; with NCI-H460 lung it was 104%; in the experiment on HOP-92 NSCLC, 110%. Further, the growth in the experiment on NCI-H522 lung was 85.9%; in the experiment on A549/ATCC NSCLC, 80.1%; in the experiment with 786-0 renal it was 101%; in the experiment on COLO 205 colon, 123%.
Consider `COc1cc(C2=C(c3cn(C)c4ccccc34)COC2=O)cc(OC)c1OC`, for which the growth in the experiment with NCI-H23 lung was 14.2%; with NCI-H226 lung, 15.3%; in the experiment on NCI-H322M lung, 26.6%; in the experiment with HOP-62 NSCLC, 31.7%; in the experiment on NCI-H460 lung, 3.03% (active); in the experiment on HOP-92 NSCLC, 19.1%. The growth in the experiment on NCI-H522 lung was 3.38% (active); in the experiment on A549/ATCC NSCLC, 18.4%; in the experiment on 786-0 renal, 20.9%; in the experiment with COLO 205 colon it was -4.65% (active).
Regarding `CC(c1ccccc1)C(C(=O)c1ccccc1)c1ccccc1` (stereo not given), the growth in the experiment with NCI-H23 lung was 84.6%; in the experiment on NCI-H226 lung, 73.5%; in the experiment on NCI-H322M lung, 103%; in the experiment with HOP-62 NSCLC, 44.8%; in the experiment on NCI-H460 lung it was 88.3%; in the experiment with HOP-92 NSCLC it was 107%. For the same compound, the growth with NCI-H522 lung was 68.4%; in the experiment with A549/ATCC NSCLC it was 80%; in the experiment on 786-0 renal, 83.5%; in the experiment on COLO 205 colon it was 112%.

Source of the values: PubChem BioAssay (NCI).
